± gives the standard deviation of the averaged measurements. About 5,400 targets were measured; listed, in parts, are those with the largest changes and a random draw of the rest.

This assay deals with T1, UniProt P35613|P35613-2.
T1 sequence (whole entry): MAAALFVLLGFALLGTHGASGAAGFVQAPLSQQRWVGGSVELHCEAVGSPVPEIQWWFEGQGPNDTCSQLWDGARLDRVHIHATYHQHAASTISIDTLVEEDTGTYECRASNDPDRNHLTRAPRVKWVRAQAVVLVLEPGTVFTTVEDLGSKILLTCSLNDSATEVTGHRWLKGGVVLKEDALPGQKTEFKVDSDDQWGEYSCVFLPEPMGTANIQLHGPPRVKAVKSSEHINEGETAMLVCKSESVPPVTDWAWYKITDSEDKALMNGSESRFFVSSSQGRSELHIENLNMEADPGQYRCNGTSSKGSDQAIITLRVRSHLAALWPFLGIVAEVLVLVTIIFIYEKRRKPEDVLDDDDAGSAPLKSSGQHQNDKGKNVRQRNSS
The assay can be described thus: NP40-soluble protein abundance relative to vehicle (solubility fold change) (ratio); higher = more soluble protein in presence of GTP. The method, then:
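Solubility proteome profiling in Jurkat crude lysate. Lysate was treated with Mg-GTP (0.1-10 mM) for 10 min at room temperature and 3 min at 37 °C, then solubilised with 0.8% NP40 and benzonase, followed by ultracentrifugation. Proteins were quantified by TMT10 LC-MS/MS; the value is the NP40-soluble abundance relative to the NP40-processed vehicle, from 3 independent experiments.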

For `Nc1nc2c(ncn2[C@@H]2O[C@H](COP(=O)(O)OP(=O)(O)OP(=O)(O)O)[C@@H](O)[C@H]2O)c(=O)[nH]1` [guanosine triphosphate], the NP40-soluble protein abundance (concentration: 0.1mM) was found to be 0.873 ± 0.045; the NP40-soluble protein abundance (concentration: 0.5mM) is 0.877 ± 0.074; the NP40-soluble protein abundance (concentration: 1mM) was 0.91 ± 0.042; the NP40-soluble protein abundance (concentration: 2mM) amounted to 0.881 ± 0.081; the NP40-soluble protein abundance (concentration: 4mM) worked out at 0.878 ± 0.062; the NP40-soluble protein abundance (concentration: 6mM) was 0.91 ± 0.087. The NP40-soluble protein abundance runs as follows: (concentration: 8mM) 0.872 ± 0.099; (concentration: 10mM) 0.881 ± 0.065.

(Values after the supplement of paper PMC6411743.)
